# About 79,000 compounds went through this panel and 15% of them were active in at least one assay; those are over-represented in the sample as a whole. Unmarked numbers belong to inactive results. Active and inactive are the calls of the source. No stated cut-off is given here; in the data, active means growth inhibition above about 70%; inactive means the rest.
# Columns and labels:
# [1] = NCI Yeast Anticancer Drug Screen. Data for the rad50 strain (AID 155);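 further: 0% = growth of vehicle-only cultures of the same strain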; details: S. cerevisiae rad50 strain growth inhibition, active compounds read high
# Procedure, shortened: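 Vehicle-treated cultures provide the reference for the growth inhibition reported for compound-exposed, repair-deficient yeast.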
# [2] = NCI Yeast Anticancer Drug Screen. Data for the mec2-1 strain (AID 157); details: S. cerevisiae mec2-1 strain, active compounds read high
# Procedure, shortened: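 Cells of the genetically defined mec2-1 yeast strain are incubated with test compound. Inhibition of growth is calculated against vehicle-treated controls.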
# [3] = NCI Yeast Anticancer Drug Screen. Data for the sgs1 mgt1 strain (AID 161);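 further: 0% = growth of cultures given vehicle only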; details: S. cerevisiae sgs1 mgt1 strain, active compounds read high
# Procedure, shortened: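 Read-out: growth inhibition vs vehicle controls. Cells: mutant yeast strain deficient in DNA damage repair.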
# [4] = NCI Yeast Anticancer Drug Screen. Data for the cln2 rad14 strain (AID 165);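 further: 0% = growth equal to vehicle treated cultures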; details: S. cerevisiae cln2 rad14 strain, active compounds read high
# Procedure, shortened: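 The screen exposed genetically defined yeast (cln2 rad14) to test compounds and scored growth inhibition relative to vehicle-treated controls.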
# [5] = NCI Yeast Anticancer Drug Screen. Data for the bub3 strain (AID 167); details: S. cerevisiae bub3 mutant strain, active compounds read high
# Procedure, shortened: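 Mutant yeast screening strain plus compound; vehicle-treated cultures serve as the 0% inhibition reference.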
# [6] = NCI Yeast Anticancer Drug Screen. Data for the mlh1 rad18 strain (AID 175); details: S. cerevisiae mlh1 rad18 strain growth inhibition, active compounds read high
# Procedure, shortened: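 Compound-treated yeast growth, normalised to vehicle controls. Strain bears defined DNA repair mutations.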
# [7] = at 5.0 µM (retest, dose inferred, filed as 0.5)
# [8] = at 50.0 µM (retest, dose inferred, filed as 5.0)
SMILES,"growth inhibition [1, 7]","growth inhibition [1, 8]",growth inhibition ([1]; at 50.0 µM),"growth inhibition [2, 7]","growth inhibition [2, 8]",growth inhibition ([2]; at 50.0 µM),"growth inhibition [3, 7]","growth inhibition [3, 8]",growth inhibition ([3]; at 50.0 µM),"growth inhibition [4, 7]","growth inhibition [4, 8]",growth inhibition ([4]; at 50.0 µM),"growth inhibition [5, 7]","growth inhibition [5, 8]",growth inhibition ([5]; at 50.0 µM),"growth inhibition [6, 7]","growth inhibition [6, 8]",growth inhibition ([6]; at 50.0 µM)
CCN(CC)C(=S)N/N=C(\C)c1cccc(C)n1,84% (active),100% (active),88.7% (active),82% (active),99% (active),91.7% (active),62%,99% (active),85.3% (active),82% (active),99% (active),89.4% (active),87% (active),99% (active),88.9% (active),81% (active),99% (active),85.8% (active)
C1=C(c2ccccc2)C(c2ccccc2)C(c2ccccc2)C/C1=N/OCCN1CCCC1 (configuration not stated),30%,99% (active),99% (active),55%,99% (active),99.6% (active),17%,100% (active),99.6% (active),-9%,98% (active),55.1%,39%,99% (active),99.2% (active),78% (active),99% (active),97.7% (active)
[CH3][Sn]1([CH3])[O]C(=O)CCN=Cc2c(ccc3ccccc23)[O][Sn]([CH3])([CH3])[O]C(=O)CCN=Cc2c(ccc3ccccc23)[O]1,57%,98% (active),90.6% (active),61%,99% (active),92.8% (active),82% (active),99% (active),93% (active),24%,99% (active),91.7% (active),84% (active),98% (active),92.3% (active),93% (active),99% (active),89.8% (active)
CCCn1c(=O)c2ccccc2[n+]2c(-c3ccc([N+](=O)[O-])cc3)csc12,5%,91% (active),93% (active),1%,92% (active),91.8% (active),1%,67%,92.1% (active),-7%,77% (active),67.1%,-17%,97% (active),93.5% (active),11%,85% (active),92.2% (active)
CC1(C)/C=C/C2=Nc3cc(Br)c(Br)c(Br)c3C23CC(=O)N3/C=C(\Cl)c2nc(Br)[nH]c21 (configuration not stated),22%,97% (active),92% (active),15%,96% (active),93.8% (active),32%,98% (active),93.8% (active),29%,98% (active),91.7% (active),12%,98% (active),93% (active),-11%,98% (active),92.5% (active)
CC(=O)CC(C)=O.CCN(CC)CC[C-]=O.[Pd+2],1%,54%,66.9%,8%,33%,70.8% (active),-5%,22%,73.5% (active),21%,32%,9.6%,-1%,33%,76.5% (active),0%,54%,74.9% (active)
Cc1ccc(NC(=S)SCc2ccc(Cl)cc2)cc1Cl,33%,97% (active),90.5% (active),19%,98% (active),92.3% (active),44%,99% (active),92.2% (active),40%,98% (active),89.8% (active),55%,99% (active),91.9% (active),23%,97% (active),91% (active)
CN(C)CCC1(C2=CCCC2)CC/C(=C\c2ccc(Cl)cc2)C1=O (configuration not stated),24%,86% (active),94.3% (active),28%,96% (active),94.3% (active),26%,97% (active),94% (active),31%,97% (active),92.3% (active),37%,98% (active),92.2% (active),33%,97% (active),87.5% (active)
O=c1c2[nH]c3cccc(Cl)c3c2cnn1-c1ccc(F)cc1,4%,47%,96.7% (active),2%,74% (active),97.2% (active),9%,35%,96.6% (active),2%,85% (active),94.5% (active),2%,53%,98% (active),-2%,79% (active),97% (active)
Cc1cc(O)c(O)cc1C/C=C/c1ccccc1,-1%,92% (active),53.2%,1%,97% (active),26.7%,5%,97% (active),51.5%,-5%,82% (active),42.5%,0%,96% (active),53.2%,-10%,96% (active),40.6%
CN(NC(=O)/C(=C/c1cc(Cl)cc(Cl)c1O)NC(=O)c1ccccc1)c1cnn(-c2ccccc2)c(=O)c1Cl,15%,43%,52.9%,3%,36%,39.2%,-4%,45%,59.1%,-6%,47%,55.6%,-13%,43%,60%,-7%,62%,67%
Cc1cc(Br)cc(C)c1NC(=O)C(=O)C(C(=O)c1ccc2ccccc2c1)C1OC(=O)c2ccccc21 (configuration not stated),4%,38%,12.5%,4%,19%,14.3%,10%,11%,27.7%,1%,-14%,70% (active),5%,23%,31.5%,4%,19%,31.8%
COc1cc(/C=C/C(=O)c2ccc(O)c(OC)c2)ccc1O,20%,38%,14%,16%,29%,47.8%,9%,26%,54%,8%,27%,34.2%,17%,67%,56.1%,18%,31%,6.6%
COc1cc(/C=C\C(=O)c2cccc(O)c(=O)c2)cc(OC)c1OC,-3%,53%,69.1%,1%,65%,50.5%,16%,83% (active),63.5%,-15%,50%,5.6%,2%,67%,65.5%,7%,89% (active),54.9%
CC(C)c1ccc(O)c(Cc2cc(C(C)C)ccc2O)c1,42%,98% (active),98.2% (active),23%,98% (active),98.3% (active),20%,99% (active),96.7% (active),20%,98% (active),97.1% (active),20%,99% (active),98.6% (active),64%,98% (active),97.5% (active)
CCOC(=O)c1c(NC(=O)CBr)sc(C)c1C,8%,48%,21.2%,-3%,64%,7.8%,10%,74% (active),32.9%,0%,18%,-28.4%,5%,65%,38.1%,7%,69%,21.8%
c1ccc2c(CCc3ccncc3)cccc2c1,4%,74% (active),95.4% (active),2%,60%,95.5% (active),1%,60%,96% (active),3%,53%,88.5% (active),10%,81% (active),94.1% (active),0%,71% (active),92.5% (active)
CCOC(=O)C(=O)N1C(C)=C(C(=O)OCC)CC(C(=O)OCC)=C1C,35%,44%,-24.6%,18%,19%,-26.2%,30%,32%,-17.8%,29%,18%,-34%,27%,25%,-8.45%,32%,31%,-44.1%
COc1cc(CC(=O)O)c(Cc2ccc3c(c2)Cc2ccccc2-3)cc1OC,-7%,94% (active),49%,4%,77% (active),53.5%,-1%,92% (active),52.1%,6%,91% (active),88.7% (active),-7%,95% (active),94.5% (active),2%,88% (active),47.6%
